Compounds with a hit are over-represented: about 1.9% of the library has one in this group of screens.
LYPLA1 inh – counter-screen for PME1 inhibitors: inhibitors of human LYPLA1. recombinant LYPLA1, FP-Rh probe fluorescence polarization. actives 0.16% (n = 320,000). inhibition, % at 5.9 µM;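 active = inhibition above the mean of all tested compounds plus 3 SD, set per campaign, cut at about 14% in these data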;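 also: inhibitors block serine hydrolase probe labeling of LYPLA1 so polarization falls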
GSTO1 inh – counter-screen for RBBP9 inhibitors: inhibitors of human GSTO1; actives 1.1% (n = 300,000); P78417; recombinant GSTO1, activity-based probe fluorescence polarization; AID 1974; inhibition, % at 5.96 µM;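 active = inhibition above the campaign mean inhibition plus 3 SD, cut at about 35% in these data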
Target sequence (P78417 whole entry, looked up): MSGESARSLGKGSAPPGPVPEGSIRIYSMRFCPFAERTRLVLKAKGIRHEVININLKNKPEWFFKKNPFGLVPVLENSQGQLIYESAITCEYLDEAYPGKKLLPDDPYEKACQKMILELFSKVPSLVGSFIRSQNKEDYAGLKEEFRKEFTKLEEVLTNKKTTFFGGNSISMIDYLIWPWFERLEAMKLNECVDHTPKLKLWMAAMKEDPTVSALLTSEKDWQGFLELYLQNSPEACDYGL
LYPLA2 counter – blocks human lysophospholipase 2, a PME1 counter-screen | O95372 | recombinant LYPLA2, FP-Rh probe fluorescence polarization | inhibition, % at 5.9 µM | actives 0.38% (n = 320,000) | AID 2177;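 active = inhibition above the screen-wide mean plus 3 SD, limit set per campaign, cut at about 26% in these data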
PME-1 inh – PME-1 (human) inhibition; inhibition, % at 5.9 µM; Q9Y570; recombinant PME-1, FP-Rh probe fluorescence polarization; actives 0.53% (n = 320,000);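 active = inhibition above the campaign mean of all compounds plus 3 SD, cut at about 26% in these data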;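 also: competitive labeling of PME-1 active site by serine hydrolase directed probe; inhibitors block probe labeling so polarization falls and inhibition rises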
Target sequence (Q9Y570 whole entry, looked up): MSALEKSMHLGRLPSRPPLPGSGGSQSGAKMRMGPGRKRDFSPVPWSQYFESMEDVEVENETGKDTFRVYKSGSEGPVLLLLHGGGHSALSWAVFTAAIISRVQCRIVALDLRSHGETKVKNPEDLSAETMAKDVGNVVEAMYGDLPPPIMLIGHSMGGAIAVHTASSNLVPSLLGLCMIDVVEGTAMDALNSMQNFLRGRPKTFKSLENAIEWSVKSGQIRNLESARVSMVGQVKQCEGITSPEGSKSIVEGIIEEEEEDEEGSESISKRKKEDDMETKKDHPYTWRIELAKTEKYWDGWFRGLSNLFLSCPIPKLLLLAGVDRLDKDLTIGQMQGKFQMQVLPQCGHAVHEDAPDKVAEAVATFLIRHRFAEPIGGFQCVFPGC
PREPL inh – human PREPL enzyme inhibition. recombinant PREPL, fluorescence polarization activity-based probe. inhibition, % at 5.96 µM. actives 0.68% (n = 320,000)
Fam108B counter – blocks mouse Fam108B hydrolase in RBBP9 counter-screen. recombinant Fam108B, FP-Rh probe fluorescence polarization. inhibition, % at 9.51 µM. actives 0.33% (n = 300,000);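 active = inhibition above the screen mean inhibition plus 3 SD, computed separately per campaign, cut at about 18% in these data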;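 also: inhibitors lower polarization as less probe binds the enzyme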
PREPL inh cf – confirmation of human PREPL enzyme inhibitors; shares compounds with PREPL inh; recombinant PREPL, fluorescence polarization activity probe; inhibition, % at 5.96 µM; actives 67% (n = 2,000); AID 2803
Each line names hits and unclear results; the compound was inactive in the other large screens (follow-up assays come after a bar, where shown). Rule as the data show it, unless noted: active = inhibition above about 43%; inactive = the rest.

CCOC(=O)/C(C#N)=N\Nc1cc(Cl)ccc1OC	none
CCC1(c2ccccc2)NC(=O)N(CC(=O)N(C)Cc2c(F)cccc2Cl)C1=O (stereo not given)	none
Cc1ccc2[nH]c3c(N4CCOCC4)ncnc3c2c1	none
CCOc1ccccc1NC(=O)COC(=O)/C=C/c1cccs1	none (no result: LYPLA1 inh, GSTO1 inh, LYPLA2 counter, PME-1 inh, Fam108B counter)
Cc1ccc(S(=O)(=O)Oc2ccc(C(c3c(C)[nH][nH]c3=O)c3c(C)[nH][nH]c3=O)cc2)cc1	none
COc1ccc(C2CCCN2C(=S)Nc2cccc(Cl)c2C)cc1OC (stereo not given)	PREPL inh 49.5 | PREPL inh cf inactive
Cc1ccc(S(=O)(=O)N2CCN(C3CC(=O)N(c4ccc(F)cc4)C3=O)CC2)cc1C (stereo not given)	none (no result: LYPLA1 inh, GSTO1 inh, LYPLA2 counter, PME-1 inh, Fam108B counter)
Cc1cc2cc(CNC(=O)c3ccc(Br)o3)ccc2[nH]1	PREPL inh 53.1 | PREPL inh cf inactive
COc1ccc(NC(=O)NCCCN2CCN(c3ccccc3F)CC2)cc1	PREPL inh 48.9 | PREPL inh cf inactive
N#C/C(=C\C1CC2C=CC1C2)c1nc2ccccc2[nH]1 (stereo not given)	PREPL inh 48.0 | PREPL inh cf inactive
Cn1c(N2CCOCC2)nc2c1c(=O)n(Cc1ccc(Cl)c(Cl)c1)c(=O)n2C	PREPL inh 43.5 | PREPL inh cf inactive
COc1ccc(-c2cn(Cc3ccc4ccccc4c3)nn2)cc1	none
CNC(=S)N1N=C(c2ccc(C)cc2)CC1c1ccc(N(C)C)cc1 (stereo not given)	PREPL inh 50.7 | PREPL inh cf 57.4
Cc1ccccc1C1CC(c2ccc(F)cc2)Nc2nc(N)nn21 (stereo not given)	PREPL inh 43.9 | PREPL inh cf inactive
CC1CCCN(Cc2c(O)ccc3c(=O)c(-c4nc5ccccc5s4)c(N)oc23)C1 (stereo not given)	PREPL inh 64.6 | PREPL inh cf 62.1
O=c1oc2c3c4c(cc2c(C(F)(F)F)c1CCN1CCOCC1)CCCN4CCC3	PREPL inh 54.8 | PREPL inh cf 60.6
COC(=O)c1ccc2nc(C)cc(Nc3ccc(N(C)C)cc3)c2c1	PREPL inh 49.9 | PREPL inh cf inactive
CCOc1ccccc1NC(=O)COC(=O)c1nc2nccc(C)n2n1	none (no result: LYPLA1 inh, GSTO1 inh, LYPLA2 counter, PME-1 inh, Fam108B counter)
Nc1nc(-c2ccccc2)c(N=Nc2ccccc2Cl)s1	PREPL inh 61.4 | PREPL inh cf 62.2
CN(C(=O)CSc1nnnn1-c1ccccc1)C1CCS(=O)(=O)C1 (stereo not given)	none
O=C(COC(=O)CCc1ccccc1)NNC(=O)c1ccccc1	none (no result: LYPLA1 inh, GSTO1 inh, LYPLA2 counter, PME-1 inh, Fam108B counter)
CN1Cc2c(N3CCOCC3)nc3sc(C(=O)c4ccccc4)c(N)c3c2CC1(C)C	PREPL inh 60.7 | PREPL inh cf 63.9
COc1ccc(-c2[nH]nc3c2C(c2ccsc2)C(C#N)=C(N)O3)cc1 (stereo not given)	PREPL inh 89.3 | PREPL inh cf inactive
COc1ccc(/C=C2/SC(=O)N(CCC(=O)Nc3ccc(C)cc3)C2=O)cc1OC	none
C/C(=N\Nc1ccc([N+](=O)[O-])cc1)c1cccc(N)c1	PREPL inh 54.5 | PREPL inh cf 45.8
CCC(C)c1ccc(S(=O)(=O)N2CCN(C(C)C(=O)NC3CCCC3)CC2)cc1 (stereo not given)	none (no result: GSTO1 inh, Fam108B counter)
COc1ncnc2sc(-c3ccccc3)cc12	none
O=C(C1=C[C@@H](c2ccc(C(F)(F)F)cc2)C[C@@H](OCc2ccc(CO)cc2)O1)N1CCOCC1	PREPL inh 55.2 | PREPL inh cf 48.4
O=C(CSc1nnc(-c2cccc(Br)c2)o1)N1CCOCC1	none
CCOc1ccc(/C=C(\C#N)C(=O)NC2CC2)c(OCC)c1	none
Cc1ccc(CN2CCN(c3cccc4[nH]ccc34)CC2)cc1	none
O=C(COc1ccccc1)NNc1c2ccccc2nc2ccccc12	PREPL inh 45.5 | PREPL inh cf inactive
COc1cc(C(c2c(C(=O)O)[nH]c3ccccc23)c2c(C(=O)O)[nH]c3ccccc23)ccc1OCc1ccccc1	none
CSCCC(NC(=O)c1ccco1)C(=O)Nc1ccc(C)cn1 (stereo not given)	none
CCC(CO)Oc1cc(NCc2ccccc2Cl)c2ncn(C(C)C)c2c1 (stereo not given)	PREPL inh 60 (no result: GSTO1 inh, Fam108B counter) | PREPL inh cf inactive
COC(=O)c1cc(C(=O)OCC(=O)NC(=O)NCc2ccccc2)cc([N+](=O)[O-])c1	none (no result: GSTO1 inh, Fam108B counter)
Oc1ccc(Nc2nc(N3CCCC3)c3ccccc3n2)cc1	PREPL inh 72.3 | PREPL inh cf 65.7
CCOc1ccccc1NC(=O)C(Sc1nnnn1C)c1ccccc1 (stereo not given)	none
COc1ccc2[nH]c3c(N4CCC(O)(c5cccc(C(F)(F)F)c5)CC4)ncnc3c2c1	PREPL inh 50 | PREPL inh cf 45
COc1cc(NC(=O)CN2CCN(c3ccccc3F)CC2)c(C)cc1[N+](=O)[O-]	PREPL inh 55 | PREPL inh cf 69
Cc1ccc(C)c(C(=O)OCC(=O)Nc2cccc(S(=O)(=O)NC3=NCCCCC3)c2)c1	PREPL inh 46.4 | PREPL inh cf inactive
Cc1c(CCOC(=O)c2cccc([N+](=O)[O-])c2)sc[n+]1CC(=O)c1ccccc1	PREPL inh 50.7 | PREPL inh cf inactive
N#Cc1nc(/C=C/c2ccccc2)oc1NCCCN1CCOCC1	PREPL inh 47 | PREPL inh cf inactive
COC(=O)CCC(=O)N1CCCC(N2CCN(c3cccc(C(F)(F)F)c3)CC2)C1 (stereo not given)	none
CCn1c(CSc2ncn[nH]2)nc2cc(C(=O)O)ccc21	none
COc1cccc(CC(=O)Nc2ccc(S(=O)(=O)N3CCCCC3)cc2)c1	none (no result: LYPLA1 inh, GSTO1 inh, LYPLA2 counter, PME-1 inh, Fam108B counter)
Cc1ccccc1NC(=O)C(C#N)Cc1cccnc1 (stereo not given)	PREPL inh 70.3 | PREPL inh cf inactive
Cc1csc(=O)n1CCC(=O)OCc1nnc(-c2ccc([N+](=O)[O-])cc2)o1	none (no result: GSTO1 inh, Fam108B counter)
Cc1cc[n+](CC(=O)c2cccc([N+](=O)[O-])c2)c2ccccc12	PREPL inh 44.8 | PREPL inh cf inactive
Cc1ccc(NCC(=O)N=Nc2c(O)[nH]c3ccc([N+](=O)[O-])cc23)cc1	none
CCOc1ccccc1C(=O)NCC(=O)OCC(=O)c1c(N)n(C)c(=O)n(C)c1=O	none (no result: LYPLA1 inh, GSTO1 inh, LYPLA2 counter, PME-1 inh, Fam108B counter)
COc1ccc(-n2c(N)c(C(=O)NCC3CCCO3)c3nc4ccccc4nc32)c(OC)c1 (stereo not given)	none
CCN1CCN(C(=O)/C=C/c2ccc([N+](=O)[O-])cc2)CC1	none
COc1ccccc1NC(=O)Nc1nc(CC(=O)Nc2ccc(N(C)C)cc2)cs1	PREPL inh 47 | PREPL inh cf 43
Cc1cccc(N(C)C(=O)CCS(=O)(=O)c2cc3c(cc2Cl)NC(=O)CO3)c1	none
Cc1ccc2c(CC(=O)Nc3ccc(N4CCN(C)CC4)cc3C)coc2c1	PREPL inh 60.8 | PREPL inh cf 59.8

From PubChem
